Data on 24 compounds can be found in PubChem BioAssay AID540352 (National Center for Advancing Translational Sciences (NCATS), 2011).

Molecules are shown by their SMILES. Values joined by “and” are separate entries in the source; they are usually repeats but may differ in a detail not shown here. Identical values can stand only once. Records with an inconclusive call do not appear. Active and inactive are the calls of the source. The call rests on the fitted dose curve; in most records, active means well fitted inhibition curve with a large enough effect; inconclusive means small, poorly fitted or top-dose-only effect; inactive means no such curve, though single readings can be large or run the other way.

A short description of the experiment: qHTS for Inhibitos of Bacillus subtilis Sfp phosphopantetheinyl transferase (PPTase): Chemistry Optimization Followup in B. Subtilis 168. To be noted: B. subtilis 168 growth, BacTiter-Glo luminescence, 5 h; series mostly up to 114 µM. From the text: Phosphopantetheinyl transfer is a process essential to cellular viability and maintenance. Cell-permeable and stable compounds acting as PPTase inhibitors are anticipated to be antimicrobial agents in organisms with complimenting genotypes. […] This experiment evaluated a series of test compounds for antimicrobial activity with B. subtilis 168 (genotype: acpS+ and sfp-), a strain that contains a frameshift mutation in the sfp locus and thus requires a functional AcpS gene product for viability. [Mootz HD, 2001] This strain is expected to be sensitized to cell-permeable AcpS inhibitors, and insensitive to Sfp inhibitors. NIH Chemical Genomics Center [NCGC] NIH Molecular Libraries Probe Centers Network [MLPCN] MLPCN Grant: MH083266-01 Assay Submitter (PI): Michael Burkart, University of California, San Diego
Innoculum preparation. Bacillus subtilis 168 is maintained on lysogeny broth (LB) solidified by the addition of 1.5% w/v agar. Single colonies were used to LB medium (2 mL) and shaken overnight at 30 masculineC. In the morning, this culture (100 ul) was used to seed a fresh LB medium (10 mL) and was shaken at 30 masculineC until the culture OD600 reached 0.5. This culture was diluted 1:100 in fresh LB medium to provide the inoculum below. Bacterial susceptibility. LB medium (2 uL) is dispensed into wells of a sterile white 1536-well plate. Test compounds (23 nL) prepared as serial dilutions in DMSO are added to the plate by pintool transfer. Innoculum (2 uL) is added, the plates are covered with a vented Kalypsys assay lid and incubated at 30 masculineC. After 5 h, Bac-Titer Glo (4 uL; Promega Corp, Madison, WI) is added to the plates. They are incubated 10 minutes at room temperature and then the luminescence detected in a ViewLux multimodal plate reader.
For `COc1cccc(NC(=S)N2CCN(c3cc(Cl)cc(Cl)c3)CC2)n1`, the Potency result is “inactive”.

With `Cc1ccnc(NC(=S)N2CCC(Nc3cccc(C(F)(F)F)c3)CC2)c1`, the Potency was 37.3 µM (active).

For the compound `Cc1ccnc(NC(=S)N2CCN(c3ccc(Cl)c(Cl)c3)CC2)c1`, the Potency is 11.8 µM (active).

For the compound `FC(F)(F)c1cccc(N2CCN(C(=S)Nc3ncnc4ccccc34)CC2)c1`, the Potency was 6.63 µM (active).

For the compound `FC(F)(F)c1cccc(N2CCN(C(=S)Nc3cc(C(F)(F)F)ccn3)CC2)c1`, the Potency is 13.2 µM (active).

On to `Cc1ccnc(NC(=S)N2CCN(c3ccc(N)cc3)CC2)c1`, for which the Potency entry was “inactive”.

For `Cc1cc(C)nc(NC(=S)N2CCN(c3ccc(Cl)cc3F)CC2)c1`, the Potency was 23.5 µM (active).

Consider `Cc1ccnc(NC(=S)N2CCN(c3cccc(C(F)(F)F)n3)CC2)c1`, for which the Potency was 16.7 µM (active).

Take `Cc1ccnc(NC(=S)N2CCN(c3cccc(C(F)(F)F)c3)CC2)c1`: the Potency was 41.8 µM (active) and 14.8 µM (active) and 16.7 µM (active).

Turning to `FC(F)(F)c1cccc(N2CCN(C(=S)Nc3ccccn3)CC2)c1`, the Potency is 46.9 µM (active).

Turning to `Cc1cc(C)nc(NC(=S)N2CCN(c3ccc(Cl)nn3)CC2)c1`, the Potency result is “inactive”.

Regarding `Cc1ccnc(NC(=S)N2CCCN(c3cccc(C(F)(F)F)c3)CC2)c1`, the Potency was 16.7 µM (active).

Turning to `Cc1cccc(NC(=S)N2CCN(c3cccc(C(F)(F)F)c3)CC2)c1`, the Potency entry was “inactive”.

On to `OCc1ccnc(NC(=S)N2CCN(c3cccc(C(F)(F)F)c3)CC2)c1`, for which the Potency was 46.9 µM (active).

Take `Cc1ccnc(NC(=S)N[C@H]2CCN(c3cccc(C(F)(F)F)c3)C2)c1`: the Potency is 52.7 µM (active).

As for `Cc1ccnc(NC(=S)NCCN(C)c2cccc(C(F)(F)F)c2)c1`, the Potency entry was “inactive”.

Consider `COc1cccc(NC(=S)N2CCN(c3cc(C(F)(F)F)cc(C(F)(F)F)c3)CC2)n1`, for which the Potency entry is “inactive”.

Regarding `S=C(Nc1cc(Cl)ccn1)N1CCN(c2cc(Cl)cc(Cl)c2)CC1`, the Potency was 13.2 µM (active).

Consider `COC(=O)c1ccnc(NC(=S)N2CCN(c3cccc(C(F)(F)F)c3)CC2)c1`, for which the Potency is 41.8 µM (active).

Turning to `Cc1ccnc(NC(=S)N2CCc3ccccc3C2)c1`, the Potency was 59.1 µM (active).

Turning to `COc1cccc(NC(=S)N2CCN(c3ccccc3C(F)(F)F)CC2)n1`, the Potency was 26.4 µM (active).

With `Cc1cc(C)nc(NC(=S)N2CCN(Cc3c(F)cccc3Cl)CC2)c1`, the Potency entry is “inactive”.

In the case of `Cc1ccnc(NC(=S)N2CCN(c3cccc(C(F)(F)F)c3)C2)c1`, the Potency result is “inactive”.

Consider `Cc1ccnc(NC(=S)N2CCN(c3cc(F)cc(Cl)c3)CC2)c1`, for which the Potency is 5.91 µM (active).
